# Data from PubChem BioAssay (NCATS).
# Where “and” joins values, the source holds several entries; their conditions need not be identical. Equal entries are not always repeated. Inconclusive results are not listed. Entries that show only a call come without a potency. Calls of active or inactive are those of the source. Unless noted, the call rests on the fitted dose curve; in most records, active means well fitted curve in the direction sought with a large enough effect; inconclusive means small, poorly fitted or top-dose-only effect, or another doubt; inactive means no such curve, though single readings can be large; an effect the other way counts as inactive or inconclusive. Starred links: 1 amine or outer side, 2 acyl side, 3 side chain; linkers in the order of their positions; H or OH if unused. Positions of bridges follow the written chain, without caps; N, C: chain ends. Non-standard residues stand in square brackets, D forms with d. Residues, ends and D or L forms follow the SMILES beside them. Chains are numbered I, II in the order given. ξ: configuration not given here. *: point of attachment. Actinocin(9to1) = Cc1c2oc3c(C)ccc(C(=O)[*:1])c3nc-2c(C(=O)[*:2])c(N)c1=O; Octanoyl(6-Me) = CCC(C)CCCCC(=O)*; ξThr(3R) = C[C@@H](O)C(N)C(=O)O; NMeV = CN[CH](C(=O)O)C(C)C; dDab = NCC[C@@H](N)C(=O)O; Dab = NCC[C@H](N)C(=O)O; Sar = CNCC(=O)O
# How the values were obtained:
# [1] = qHTS to identify inhibitors of the type 1 interferon - major histocompatibility complex class I in skeletal muscle: primary screen against the NCATS Mechanism Interrogation Plate v5.0 (MIPE) Libary (AID 1347411); further: nearly all actives have a fitted effect of over 65% in size; further: potency means the concentration at half of the fitted maximal effect
# Outline: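 Cells were genome-edited human myoblasts carrying a HiBit tag on endogenous HLA-B. They were treated with IFN-beta (4.0 ng/ml) and titrated compounds (top 46 uM) for 24 hrs before lytic HiBiT detection.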
# [2] = target: Calcium and integrin-binding protein 1 (Homo sapiens) (UniProt Q99828); test: Primary qHTS for Identification of Calcium Integrin Binding Protein 1 (CIB1) Competitor (AID 1508620);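 further: GST tagged CIB1 binding a fluorescein labelled alphaIIb integrin peptide tracer; top concentration of the series differs between compounds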
# Outline: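 Fluorescence polarization competition: CIB1-GST (1 uM final) preincubated with compound 15 min at room temperature, then FITC-labeled alphaIIb peptide (100 nM final) added for another 15 min. Polarization read at Ex 480/Em 540.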
# [3] = Primary qHTS for small molecule stabilizers of the endoplasmic reticulum resident proteome: Secreted ER Calcium Modulated Protein (SERCaMP) assay (AID 1508630)
# Outline: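 GLuc-SERCaMP-expressing SH-SY5Y cells, pretreated 16 h with compound, are challenged with thapsigargin to empty ER calcium stores; after 4 h, coelenterazine is added directly to the medium and luminescence is imaged.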
# [4] = Primary qHTS for inhibitors of nuclear receptor binding SET domain protein 2 (NSD2) in an isogenic RCH-ACV NSD2 p.E1099K mutant (9B) (AID 1645876); further: nearly all actives have a fitted effect of over 70% in size; further: potency means the concentration at half of the fitted maximal effect
# [5] = Primary qHTS for inhibitors of nuclear receptor binding SET domain protein 2 (NSD2) in an RCH-ACV wild type WT cells (2C) (AID 1645877); further: nearly all actives have a fitted effect of over 70% in size; further: potency means the concentration at half of the fitted maximal effect
# [6] = target: Cytochrome P450 2C9 (Homo sapiens) (UniProt P11712); test: Cytochrome P450 family 2 subfamily C member 9 (CYP2C9) small molecule antagonists: luciferase biochemical (cell-free) qHTS assay (AID 1645842; active means well fitted curve in the direction sought with a large enough effect in the repeat runs; an effect the other way counts as inactive or inconclusive; further: nearly all actives have a fitted effect of over 55% in size; further: potency means the concentration at half of the fitted maximal effect)
# Outline: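 Luminescence, after 20 min with luciferin detection reagent, reflected CYP2C9 turnover during a 1 h NADPH-driven reaction at 37C. Enzyme-substrate mix contained 0.4% bovine serum albumin and was preincubated with compound 10 min at room temperature.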
# [7] = target: Catechol O-methyltransferase (Homo sapiens) (UniProt P21964); test: Confirmatory Screen for Target Class Profiling of Small Molecule Inhibitors of Methyltransferases (AID 1745852); settings: MTase-Glo luminescence, SAH detection, recombinant enzyme; measured here: COMT max response; stronger effect = lower value
# [8] = target: Guanidinoacetate N-methyltransferase (Homo sapiens) (UniProt Q14353); test: as above; settings: activity change, negative = inhibition: at 57.3 µM (top of the series)
# Chain of Cytochrome P450 2C9 (Homo sapiens) (P11712 whole entry, looked up): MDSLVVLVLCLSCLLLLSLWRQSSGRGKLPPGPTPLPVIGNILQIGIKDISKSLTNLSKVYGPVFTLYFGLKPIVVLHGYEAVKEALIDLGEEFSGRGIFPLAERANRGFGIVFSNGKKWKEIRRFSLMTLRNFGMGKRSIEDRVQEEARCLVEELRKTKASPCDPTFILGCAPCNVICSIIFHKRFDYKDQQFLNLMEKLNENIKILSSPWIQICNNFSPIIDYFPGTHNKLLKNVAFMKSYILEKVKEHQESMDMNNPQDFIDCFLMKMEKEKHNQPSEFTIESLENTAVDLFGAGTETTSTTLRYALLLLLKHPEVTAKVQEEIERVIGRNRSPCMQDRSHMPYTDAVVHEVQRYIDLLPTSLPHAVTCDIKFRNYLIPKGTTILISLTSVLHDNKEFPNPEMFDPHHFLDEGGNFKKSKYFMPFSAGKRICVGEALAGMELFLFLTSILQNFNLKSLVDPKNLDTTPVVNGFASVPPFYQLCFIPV
# Chain of Calcium and integrin-binding protein 1 (Homo sapiens) (Q99828 whole entry, looked up): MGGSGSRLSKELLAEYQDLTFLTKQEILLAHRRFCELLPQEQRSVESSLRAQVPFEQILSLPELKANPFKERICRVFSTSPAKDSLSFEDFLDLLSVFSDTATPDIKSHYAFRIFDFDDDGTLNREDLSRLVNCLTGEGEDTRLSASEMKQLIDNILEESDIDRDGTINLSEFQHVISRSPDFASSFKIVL
# Chain of Catechol O-methyltransferase (Homo sapiens) (P21964 whole entry, looked up): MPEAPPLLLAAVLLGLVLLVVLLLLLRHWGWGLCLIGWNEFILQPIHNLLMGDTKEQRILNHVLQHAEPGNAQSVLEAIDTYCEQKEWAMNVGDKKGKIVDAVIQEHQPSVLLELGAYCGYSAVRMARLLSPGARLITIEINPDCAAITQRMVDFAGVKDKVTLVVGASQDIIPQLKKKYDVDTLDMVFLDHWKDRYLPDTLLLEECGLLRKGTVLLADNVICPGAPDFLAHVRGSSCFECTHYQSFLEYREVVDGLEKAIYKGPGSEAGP
structure (smiles),measurement,setting,value
CCCNS(=O)(=O)Nc1ncnc(OCCOc2ncc(Br)cn2)c1-c1ccc(Br)cc1,Potency,[1],inactive
same,Potency,[2],inactive
same,outcome,[3],inactive
same,Potency,[4],18600 nM (active)
same,Potency,[5],16.6 µM (active)
CCC(C)CCCCC(=O)N[C@@H](CCN)C(=O)NC(C(=O)N[C@H](CCN)C(=O)N[C@@H]1CCNC(=O)C([C@@H](C)O)NC(=O)[C@@H](CCN)NC(=O)[C@@H](CCN)NC(=O)[C@@H](CC(C)C)NC(=O)[C@H](Cc2ccccc2)NC(=O)[C@H](CCN)NC1=O)[C@@H](C)O (stereo partly drawn) ({Octanoyl(6-Me)}-[Dab][ξThr(3R)][dDab][dDab][Dab]F[dL][dDab][dDab][ξThr(3R)]; lactam 4-C),Potency,[1],inactive
same,Potency,[2],inactive
same,outcome,[3],inactive
same,Potency,[4],inactive
same,Potency,[5],inactive
COc1cc(O)c2c(c1)C1OC1C[C@H](O)[C@H](O)C(=O)C=CC[C@H](C)OC2=O (some centres undefined),Potency,[1],13100 nM (active)
same,Potency,[2],inactive
same,outcome,[3],inactive
same,Potency,[4],3720 nM (active)
same,Potency,[5],3.32 µM (active)
Cc1ccc2nc(NCCN)c3ncc(C)n3c2c1,Potency,[1],4660 nM (active)
same,Potency,[2],inactive
same,outcome,[3],inactive
same,Potency,[4],9.2 µM (active) and 4.68 µM (active)
same,Potency,[5],9.2 µM (active) and 3.72 µM (active)
C[C@@H]1C(=O)O[C@H]2CC34[C@H]5C[C@@H](C(C)(C)C)C36[C@H](OC(=O)[C@@H]6O)O[C@@]4(C(=O)O5)[C@]21O (some centres undefined),Potency,[1],inactive
same,Potency,[2],inactive
same,outcome,[3],inactive
same,Potency,[4],inactive
same,Potency,[5],inactive
CC(C)C[C@H](NC(=O)CNC(=O)c1cc(Cl)ccc1Cl)B1OC(=O)CC(CC(=O)O)(C(=O)O)O1 (some centres undefined),Potency,[1],294 nM (active)
same,Potency,[2],inactive
same,outcome,[3],inactive
same,Potency,[6],inactive
same,Potency,[4],186 nM (active)
same,Potency,[5],0.118 µM (active)
O=C(c1ccc(F)cc1)N1CCC[C@H](c2nc(-c3ccc(F)cc3)no2)C1,Potency,[1],inactive
same,Potency,[2],inactive
same,outcome,[3],inactive
same,Potency,[4],inactive
same,Potency,[5],inactive
c1coc(CNc2ncnc3nc[nH]c23)c1,Potency,[1],inactive
same,Potency,[2],inactive
same,outcome,[3],inactive
same,Potency,[4],inactive
same,Potency,[5],inactive
"Cc1c2oc3c(C)ccc(C(=O)NC4C(=O)NC(C(C)C)C(=O)N5CCCC5C(=O)N(C)CC(=O)N(C)C(C(C)C)C(=O)OC4C)c3nc-2c(C(=O)NC2C(=O)NC(C(C)C)C(=O)N3CCCC3C(=O)N(C)CC(=O)N(C)C(C(C)C)C(=O)OC2C)c(N)c1=O (centres undefined) (I: TVP[Sar][NMeV] / II: TVP[Sar][NMeV]; ester I:1-I:C, II:1-II:C; linker I:N-II:N via Actinocin(9to1); configuration not given here)",Potency,[1],114 nM (active)
same,Potency,[2],inactive
same,outcome,[3],inactive
same,Potency,[4],1.4 nM (active)
same,Potency,[5],0.0006 µM (active)
Cc1cc(C(=O)NOCCO)c(Nc2ccc(I)cc2F)n(C)c1=O,Potency,[1],inactive
same,Potency,[2],inactive
same,outcome,[3],inactive
same,Potency,[4],inactive
COc1ccc2c(c1OC)C(=O)OC2[C@H]1c2c(cc3c(c2OC)OCO3)CCN1C (some centres undefined),Potency,[1],inactive
same,Potency,[2],inactive
same,outcome,[3],inactive
same,Potency,[4],20900 nM (active)
same,Potency,[5],23.5 µM (active)
CCOC(=O)[C@@H](N)Cc1ccc(-c2cc(O[C@H](c3ccc(Cl)cc3-n3ccc(C)n3)C(F)(F)F)nc(N)n2)cc1,Potency,[1],9300 nM (active)
same,Potency,[2],inactive
same,outcome,[3],inactive
same,Potency,[6],6010 nM (active)
same,Potency,[5],23.5 µM (active)
same,activity,[7],-0.461%
same,"activity change, negative = inhibition",[8],0%
COc1ccc(S(=O)(=O)Nc2cccnc2Nc2ccc(O)cc2)cc1,Potency,[1],inactive
same,Potency,[2],inactive
same,outcome,[3],inactive
same,Potency,[6],8490 nM (active)
same,Potency,[4],9340 nM (active)
same,Potency,[5],9.34 µM (active)
OC[C@H]1OC(O)C[C@@H](O)[C@H]1O (some centres undefined),Potency,[1],inactive
same,Potency,[2],inactive
same,outcome,[3],inactive
same,Potency,[4],inactive
same,Potency,[5],inactive
Cc1cc(Nc2ncc3c(n2)N(C)C(=O)N(c2cc(NC(=O)c4cccc(C(F)(F)F)c4)ccc2C)C3)n(C)n1,Potency,[1],234 nM (active)
same,Potency,[2],inactive
same,outcome,[3],inactive
same,Potency,[4],132 nM (active)
same,Potency,[5],0.132 µM (active)
CC[C@@]1([C@@H]2O[C@@H]([C@H]3O[C@@](O)(CO)[C@H](C)C[C@H]3C)C[C@H]2C)CC[C@H]([C@]2(C)CC[C@]3(C[C@H](O)[C@@H](C)[C@@H]([C@@H](C)[C@@H](OC)[C@H](C)C(=O)O)O3)O2)O1,Potency,[1],inactive
same,Potency,[2],inactive
same,outcome,[3],inactive
same,Potency,[4],162 nM (active)
same,Potency,[5],0.102 µM (active)
CCS(=O)(=O)Nc1ccc2[nH]c(O)c(C(=Nc3ccc(CN4CCCCC4)cc3)c3ccccc3)c2c1,Potency,[1],2620 nM (active)
same,Potency,[2],inactive
same,outcome,[3],inactive
same,Potency,[4],148 nM (active)
same,Potency,[5],0.0295 µM (active)
CC(=O)SCC(Cc1ccccc1)C(=O)NCC(=O)OCc1ccccc1 (centres undefined),Potency,[1],inactive
same,Potency,[2],inactive
same,outcome,[3],inactive
same,Potency,[4],inactive
same,Potency,[5],inactive
N#Cc1cc(NC(=O)Nc2nnc(-c3ccncc3)s2)ccc1-c1cn[nH]c1,Potency,[1],inactive
same,Potency,[2],inactive
same,outcome,[3],inactive
same,Potency,[4],inactive
same,Potency,[5],inactive
O=C(O)c1ccc(Nc2ncc3c(n2)-c2ccc(Cl)cc2C(c2c(F)cccc2F)=NC3)cc1,Potency,[1],inactive
same,Potency,[2],inactive
same,outcome,[3],inactive
same,Potency,[6],21300 nM (active)
same,Potency,[4],258 nM (active) and 742 nM (active)
same,Potency,[5],325 nM (active) and 372 nM (active)
N=c1ccn2c(n1)O[C@H]1[C@@H](O)[C@@H](CO)O[C@H]12,Potency,[1],inactive
same,Potency,[2],inactive
same,outcome,[3],inactive
same,Potency,[4],20.9 nM (active)
same,Potency,[5],0.0235 µM (active)
Cn1cc(C[C@@H](N)C(=O)O)c2ccccc21,"activity change, negative = inhibition",[1],-7.72% [at 8.44 µM] (inactive)
same,Potency,[2],inactive
same,outcome,[3],inactive
same,"activity change, negative = viability loss",[4],-2.38% [at 9.23 µM] (inactive)
same,outcome,[5],inactive [at 9.23 µM]
C[C@H]1[C@@H](OC(=O)CCC(=O)O)O[C@@H]2O[C@@]3(C)CC[C@@H]4[C@H](C)CC[C@@H]1[C@@]24OO3,Potency,[1],inactive
same,Potency,[2],inactive
same,outcome,[3],inactive
same,Potency,[4],1860 nM (active)
same,Potency,[5],1.48 µM (active)
